# Counter-ions that a name gives are not always drawn.
# System: FB
# Assay: Euclidean distance of Cell Painting phenotypic profile (signed KS, 77 features) to DMSO centroid (dimensionless distance); 5 or 10 uM (library dependent); higher = stronger phenotypic change vs DMSO (phenoactivity)
# Conditions: 48 h
# How it was run: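 Stained cells were imaged confocally at 20X with 9 fields per well, after 48 h of exposure to library compounds at 10 or 5 uM (set by library; 0.1% DMSO final). The cells were five cancer lines and a healthy fibroblast line. From the images, Harmony extracted 77 features, each expressed as a signed Kolmogorov-Smirnov statistic relative to same-plate vehicle wells. Phenoactivity is measured as Euclidean distance to the median vehicle profile, using plate-position-corrected, correlation-weighted profiles averaged across replicates at the top dose.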
row,SMILES,Euclidean distance
1,CCOC(=O)Nc1cc(-c2ccc(C)c(NS(C)(=O)=O)c2)nn2c(C)nnc12 [Bromosporine],4.35
2,CC(C)c1nc(CN(C)C(=O)N[C@@H](CCN2CCOCC2)C(=O)N[C@H](CC[C@H](Cc2ccccc2)NC(=O)OCc2cncs2)Cc2ccccc2)cs1 [Cobicistat (GS-9350)],1.66
3,C=C[C@](C)(O)CC[C@@H]1[C@@]2(C)CCCC(C)(C)[C@@H]2CC[C@@]1(C)O [Sclareol],0.717
4,CCCC1O[C@@H]2C[C@H]3[C@@H]4CCC5=CC(=O)C=C[C@]5(C)[C@H]4[C@@H](O)C[C@]3(C)[C@]2(C(=O)CO)O1 (some centres undefined) [Budesonide],3.49
5,CO/N=C(\C(=O)N[C@@H]1C(=O)N2C(C(=O)O)=C(COC(C)=O)CS[C@H]12)c1csc(N)n1 [Cefotaxime sodium],0.644
6,O=C(O)Cc1ccccc1Nc1c(Cl)cccc1Cl [Diclofenac Diethylamine],0.689
7,Cc1cc(C(=O)NOCCO)c(Nc2ccc(I)cc2F)n(C)c1=O,4.35
8,CCCCc1ncc(/C=C(\Cc2cccs2)C(=O)O)n1Cc1ccc(C(=O)O)cc1 [Eprosartan Mesylate],0.647
9,Cn1nc(C(C)(C)C)cc1C(=O)N[C@@H](Cc1cccc(Cl)c1)C(=O)NCC#N [Cathepsin Inhibitor 1],1.9
10,C/C=C\c1ccc(O)c(OC)c1 [Isoeugenol],0.672
11,Cc1cc(N2CCN([C@@H]3CN[C@H](C(=O)N4CCSC4)C3)CC2)n(-c2ccccc2)n1 [Teneligliptin hydrobromide],1.2
12,COc1ccc(-c2ccc3c(N4CCOC[C@@H]4C)nc(N4CCOC[C@@H]4C)nc3n2)cc1CO,5.02
13,CC(C)(C)Cn1c(N)nc2ccc(-c3[nH]c(C(C)(C)C)nc3-c3ccc(F)cc3)nc21,3.56
14,CCN1CCN(C(=O)N[C@@H](C(=O)N[C@@H]2C(=O)N3[C@@H]2SC(C)(C)[C@@H]3C(=O)O)c2ccccc2)C(=O)C1=O [Piperacillin Sodium],1.1
15,COc1cc(N2CCC(N3CCN(C)CC3)CC2)ccc1Nc1ncc(Cl)c(Nc2ccccc2S(=O)(=O)C(C)C)n1,3.6
16,OC1CN(CCCOCCc2ccc3sccc3c2)C1 [Edonerpic maleate],1.18
17,c1cc(CN2CCCNCCNCCCNCC2)ccc1CN1CCCNCCNCCCNCC1 [Plerixafor 8HCl (AMD3100 8HCl)],1.5
18,COc1cc(C(=O)OCCCCNC(=N)N)cc(OC)c1O [Leonurine],1.29
19,C[C@H](Cn1cnc2c(N)ncnc21)OCP(=O)(O)O [Tenofovir],0.924
20,NC(=O)[C@@H]1CSSCCC(=O)N[C@@H](CCCCN=C(N)N)C(=O)NCC(=O)N[C@@H](CC(=O)O)C(=O)N[C@@H](Cc2c[nH]c3ccccc23)C(=O)N2CCC[C@H]2C(=O)N1 [Eptifibatide Acetate],1.11

row,SMILES,Euclidean distance
1,CC[C@H](NC(=O)[C@H](C)NC)C(=O)N1C[C@@H](O)C[C@H]1Cc1c(-c2[nH]c3cc(F)ccc3c2C[C@@H]2C[C@H](O)CN2C(=O)[C@H](CC)NC(=O)[C@H](C)NC)[nH]c2cc(F)ccc12 [Birinapant],1.06
2,C[C@]12CC[C@@H]3c4ccc(O)cc4CC[C@H]3[C@@H]1CC[C@@H]2O [Estradiol],1.1
3,CCOC(=O)c1c(N)sc2c1CCN(Cc1ccccc1)C2 [Tinoridine hydrochloride],1.13
4,Nc1nc2[nH]cc(CCc3ccc(C(=O)N[C@@H](CCC(=O)O)C(=O)O)cc3)c2c(=O)[nH]1 [Pemetrexed Disodium Hydrate],0.937
5,CC[C@]12CCCN3CCc4c(n(c5ccccc45)[C@@](O)(C(=O)OC)C1)[C@@H]32 [Vincamine],0.795
6,O=C(/C=C/c1ccc(O)c(O)c1)c1ccc(O)cc1O [Butein],1.51
7,CC(COc1ccccc1)NC(C)C(O)c1ccc(O)cc1 (centres undefined) [Isoxsuprine hydrochloride],1.28
8,Nc1nnc(-c2cccc(Cl)c2Cl)c(N)n1 [Lamotrigine],1.12
9,O=C(O)c1cccnc1 [Nicotinic Acid],0.953
10,CC(C)(CO)[C@@H](O)C(=O)NCCC(=O)O [D-Pantothenic acid],1.08
11,CC1(C)O[C@@H]2C[C@H]3[C@@H]4C[C@H](F)C5=CC(=O)C=C[C@]5(C)[C@@]4(F)[C@@H](O)C[C@]3(C)[C@]2(C(=O)CO)O1 [Fluocinolone Acetonide],2.02
12,Cc1ccc(C(=O)N(CCCN)[C@@H](c2nc3cc(Cl)ccc3c(=O)n2Cc2ccccc2)C(C)C)cc1,2.49
13,OC(CN1CCN(c2cccc(Cl)c2)CC1)C(c1ccccc1)c1ccccc1 (centres undefined),1.03
14,COc1cc(/C=C/C(=O)O)ccc1O [Sodium ferulate],1.08
15,CS(=O)(=O)N1CCc2c(-c3cnc(N)nc3)nc(N3CCOCC3)nc21,2.13
16,C=CCc1cccc(/C=N/NC(=O)CN2CCN(Cc3ccccc3)CC2)c1O,1.79
17,O=C(NCCCNc1nc(Nc2cccc(NC(=O)N3CCCC3)c2)ncc1I)c1cccs1,3.8
18,N[C@@H]1CCCCN(c2c(F)cc3c(=O)c(C(=O)O)cn(C4CC4)c3c2Cl)C1 [Besifloxacin HCl],0.781
19,C=CC(=O)Nc1cc(Nc2nccc(-c3cn(C4CC4)c4ccccc34)n2)c(OC)cc1N(C)CCN(C)C,2.32

# — the supplement of paper PMC10127200
